Pf Dd2 growth = P. falciparum Dd2 growth inhibition. SYBR Green, 72 h; active compounds read low. activity change, % at 10 µM. 2.3% of 94,000 active. AID 1159554; in the data active means activity change below about -80%
C diff growth = inhibitors of Clostridium difficile growth. Clostridium difficile clinical isolate growth, OD600, 24 h; active compounds read low. growth activity, negative = inhibition, % at 16 µg/mL (by protocol). 0.25% of 86,000 active. AID 1259249;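 active means mean growth activity at or below -80% and every replicate also at or below -80%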;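 further: 0% = DMSO wells and -100% = levofloxacin 16 µg/mL wells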
Starred values were filed as active, the others as inactive; x = no result shown; ! = not active in a repeat. An excerpt weighted towards active compounds, which were near 2.4% of everything screened.

SMILES	Pf Dd2 growth	C diff growth
COc1ccc2c3c(n(C)c2c1)[C@@H](CO)NCC31CCN(Cc2ccccc2Cl)CC1	-88*	9
O=C(C[C@@H]1C=C[C@@H](NC(=O)CN2CCOCC2)[C@@H](CO)O1)NCCc1ccncc1	27	-4
Cc1noc(C)c1S(=O)(=O)N(C)C[C@@H]1Oc2ccc(NS(C)(=O)=O)cc2C(=O)N([C@H](C)CO)C[C@@H]1C	21	x
CCCNC[C@H]1[C@@H](c2ccc(C3=CCCCC3)cc2)[C@@H](CO)N1C(=O)C1CCC1	-83*	7
COc1ccc(S(=O)(=O)N(C)C[C@@H]2Oc3c(NC(=O)Nc4cccc5ccccc45)cccc3C(=O)N([C@H](C)CO)C[C@@H]2C)cc1	-92*	3
COc1ccc(NC(=O)N2CC(=O)N3[C@H](C2)[C@H](c2ccc(C#CCC4CCCC4)cc2)[C@@H]3CO)cc1	-33	-1
C[C@H](CO)N1C[C@H](C)[C@H](CN(C)Cc2cncnc2)Oc2cc(/C=C/c3ccccc3)ccc2S1(=O)=O	-45	1
C[C@@H]1CCCCO[C@H](CN(C)Cc2ccc(C(=O)Nc3ccccc3N)cc2)[C@@H](C)CN([C@H](C)CO)C(=O)c2cc(NS(C)(=O)=O)ccc2O1	-69	1
CCCNC(=O)N1CCC2(CC1)CN(Cc1cccc(F)c1)[C@H](CO)c1[nH]c3cc(OC)ccc3c12	-83*	1
CCCN(C)C[C@H]1OCCCC[C@@H](C)Oc2ccc(NC(=O)Cc3ccccc3)cc2C(=O)N([C@H](C)CO)C[C@H]1C	-44	-2
CC(C)CC#Cc1cnc2c(c1)C(=O)N([C@H](C)CO)C[C@@H](C)[C@@H](CN(C)C(=O)c1cccnc1)O2	32	1
O=C(C[C@H]1C=C[C@@H](NC(=O)CN2CCOCC2)[C@@H](CO)O1)NCCc1ccccc1	-3	-1
CC(=O)N(C)C[C@@H]1Oc2cc(C#Cc3ccccc3F)ccc2S(=O)(=O)N([C@H](C)CO)C[C@@H]1C	-46	-20
Cc1ccc(S(=O)(=O)Nc2ccc3c(c2)C(=O)N([C@@H](C)CO)C[C@@H](C)[C@@H](CN(C)Cc2ccc(C(F)(F)F)cc2)OCCCC[C@H](C)O3)cc1	-81*	-3
COc1ccc(S(=O)(=O)N[C@H]2CC[C@@H](CCn3cc(-c4ccccc4F)nn3)O[C@@H]2CO)cc1	-43	-3
Cc1noc(C)c1S(=O)(=O)Nc1ccc2c(c1)C(=O)N([C@H](C)CO)C[C@H](C)[C@H](CN(C)S(=O)(=O)c1ccc(F)cc1)OCCCC[C@@H](C)O2	-25	-6
C[C@@H]1CCCCO[C@@H](CN(C)S(=O)(=O)c2ccc(Cl)cc2)[C@@H](C)CN([C@H](C)CO)C(=O)c2cc(NC(=O)CCC(F)(F)F)ccc2O1	-78	4
C[C@H](CO)N1C[C@H](C)[C@H](CN(C)Cc2ccncc2)Oc2c(NS(=O)(=O)c3cccs3)cccc2C1=O	-12	-5
Cc1ccccc1-c1ccc2c(c1)O[C@H](CN(C)Cc1ccncc1)[C@H](C)CN([C@H](C)CO)S2(=O)=O	-44	2
Cc1noc(C)c1S(=O)(=O)N(C)C[C@H]1OCCCC[C@@H](C)Oc2ccc(NC(=O)NC3CCCCC3)cc2C(=O)N([C@@H](C)CO)C[C@H]1C	-67	4
COc1ccc2c3c([nH]c2c1)[C@@H](CO)N(C(=O)CN(C)C)CC31CCN(CC2CCCCC2)CC1	-87*	5
C[C@@H]1CN([C@@H](C)CO)C(=O)c2cccc(NC(=O)c3cnccn3)c2O[C@H]1CN(C)Cc1ccc(C(=O)Nc2ccccc2N)cc1	-93*	6
COc1cccc(C#Cc2ccc3c(c2)O[C@@H](CN(C)C(=O)c2ccccn2)[C@H](C)CN([C@@H](C)CO)S3(=O)=O)c1	-84*	7
Cc1noc(C)c1NC(=O)N(C)C[C@H]1OCCCC[C@H](C)Oc2ccc(NC(=O)c3ccccc3)cc2C(=O)N([C@H](C)CO)C[C@@H]1C	-5	x
C[C@H](CO)N1C[C@H](C)[C@@H](CN(C)C(=O)Nc2cccc3ccccc23)Oc2ccc(NC(=O)Cc3cn(C)c4ccccc34)cc2C1=O	-87*	x
C[C@@H]1CCCCO[C@H](CN(C)C(=O)Nc2ccc(C(F)(F)F)cc2)[C@H](C)CN([C@@H](C)CO)C(=O)c2cc(NC(=O)Nc3ccccc3)ccc2O1	-82*	0
C[C@@H]1CCCCO[C@H](CN(C)Cc2ccc(C(F)(F)F)cc2)[C@H](C)CN([C@@H](C)CO)C(=O)c2cc(NC(=O)Nc3ccc(F)cc3)ccc2O1	-80	x
OC[C@@H]1[C@@H](c2ccccc2)C2(CN(Cc3ccc4c(c3)OCO4)C2)N1Cc1ccccc1	-93*	20
COc1ccc(-c2ccc([C@H]3[C@@H](CO)N4C(=O)CN(C(=O)NC(C)C)C[C@H]34)cc2)cc1	-46	-1
